“And” between values parts separate entries of the source, which are not always exact repeats. Identical values can stand only once. Among all 16,000 compounds or so, about 120 (0.75%) were called active. About 4% were inconclusive and are not listed. The call rests on the fitted dose curve; in most records, active means well fitted inhibition curve with a large enough effect; inconclusive means small, poorly fitted or top-dose-only effect; inactive means no such curve, though single readings can be large or run the other way. Many of the other results were omitted from the sample, so actives are more common in it than they were. Some structures have more than one record in an assay (separate samples or runs), and their calls can disagree. *1 amine or outer side, *2 acyl side, *3 side chain or, on linkers, in order; H or OH if unused. Where a SMILES comes first, the peptide text is derived from it. Bridges are numbered along the chain shown (N, C = ends). [ ]: non-standard residue; d: D form. The star is where a group is joined. X6 = NC1=N[C@@H](O)C[C@H]([C@H](N[*:1])C(=O)[*:2])N1; ΔAla(3-NHCONH2) = NC(=O)NC=C(N)C(=O)O; β3hOrn = NCCC[C@H](N)CC(=O)*; Dap = NC[C@H](N)C(=O)O
Target: Rap guanine nucleotide exchange factor 3 (Homo sapiens) (UniProt O95398)
Test: Validation qHTS for antagonist of cAMP-regulated guanine nucleotide exchange factor 3 (EPAC1); further: nearly all actives have a fitted effect of over 75% in size;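 on activity change, negative = inhibition: plate controls were DMSO for no effect and ATA control for full effect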
Conditions: EPAC1 Rap1B-BODIPY-GDP exchange, fluorescence; series mostly up to 150 µM; activity change, negative = inhibition: at the top concentration
Procedure, shortened: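 EPAC1 (100 nM) mixed with 250 nM RAP1B-BODIPY-GDP and 50 uM GDP; compounds in concentration series, 5 min at room temperature. Fluorescence (ex 480/em 540 nm) read every 5 min for 30 min; normalized to ATA control and DMSO.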
Potency means the concentration at half of the fitted maximal effect.

Sequence of Rap guanine nucleotide exchange factor 3 (Homo sapiens) (O95398 whole entry, looked up): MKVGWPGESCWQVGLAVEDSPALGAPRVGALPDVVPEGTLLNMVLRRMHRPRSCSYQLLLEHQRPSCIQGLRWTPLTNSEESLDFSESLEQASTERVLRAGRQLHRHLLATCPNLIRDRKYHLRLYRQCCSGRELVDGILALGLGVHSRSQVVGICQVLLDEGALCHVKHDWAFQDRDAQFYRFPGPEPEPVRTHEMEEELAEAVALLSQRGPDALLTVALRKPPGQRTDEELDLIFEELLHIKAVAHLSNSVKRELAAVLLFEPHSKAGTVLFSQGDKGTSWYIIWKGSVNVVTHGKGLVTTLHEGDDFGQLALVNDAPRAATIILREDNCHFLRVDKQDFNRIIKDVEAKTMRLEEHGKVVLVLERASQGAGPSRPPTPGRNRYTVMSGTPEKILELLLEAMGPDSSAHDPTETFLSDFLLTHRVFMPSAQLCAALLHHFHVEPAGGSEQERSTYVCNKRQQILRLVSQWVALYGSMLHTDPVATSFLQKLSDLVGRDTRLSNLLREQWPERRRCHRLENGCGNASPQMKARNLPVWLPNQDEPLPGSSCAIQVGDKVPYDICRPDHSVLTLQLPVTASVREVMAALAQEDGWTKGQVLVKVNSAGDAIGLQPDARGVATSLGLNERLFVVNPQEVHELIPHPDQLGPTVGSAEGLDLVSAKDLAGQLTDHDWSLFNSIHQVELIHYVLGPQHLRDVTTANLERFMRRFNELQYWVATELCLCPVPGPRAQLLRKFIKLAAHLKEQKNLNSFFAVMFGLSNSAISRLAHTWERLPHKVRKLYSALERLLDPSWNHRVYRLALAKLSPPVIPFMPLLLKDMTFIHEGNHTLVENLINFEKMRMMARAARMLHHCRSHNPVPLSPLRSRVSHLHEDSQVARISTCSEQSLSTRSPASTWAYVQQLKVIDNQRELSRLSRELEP

Compound | activity change, negative = inhibition | Potency
COc1cc(CN2CCOc3ccc(CN4CCC(O)(c5cccnc5)CC4)cc3C2)cc(OC)c1 | 23% (inactive) | –
CCCC(=O)c1cc(O)c(O)cc1O | – | 63.1 µM (active)
NC(C(=O)O)c1cc(O)c(Cl)c(O)c1 (stereo not drawn) | – | 56.2 µM (active)
CCOC(=O)[C@@H](C)N(C(=O)OC(C)(C)C)S(=O)(=O)N(Cc1ccccc1)[C@@H](C(=O)OC)C(C)C | -6.25% (inactive) | –
Cc1cccc(C(=O)NCc2nc(-c3cccc(NC(=O)C4CCCN(C)C4)c3)oc2C)n1 (stereo not drawn) | 12.9% (inactive) | –
COc1ccc(C(=O)N2CCC3(CC2)CN(c2ncccn2)C3)cc1 | 1.47% (inactive) | –
Cc1cc2c(C(C)C)c(O)c(O)c(C=O)c2c(O)c1-c1c(C)cc2c(C(C)C)c(O)c(O)c(C=O)c2c1O | – | 50.1 µM (active) and 39.8 µM (active) and 79.4 µM (active)
Cc1ccc2c(c1)C(=O)[C@@]1(O)CCN(c3ccccc3)C1=N2 | -6.6% (inactive) | –
Cc1c(-c2ccccc2)oc2cc(O)ccc2c1=O | -1.8% (inactive) | –
COCCn1c(=O)c(-c2cc(F)cc(F)c2)nc2cnc(Oc3ccc(OC)cc3)nc21 | 7.13% (inactive) | –
Cc1c(C)c2c(c(C)c1O)CCC(C)(COc1ccc(CC3SC(=O)NC3=O)cc1)O2 (stereo not drawn) | – | 100 µM (active)
CC(C)=CCC1=C(O)c2ccccc2C(=O)C1=O | – | inactive
CC(=O)N1CCC2(CC1)CN(c1cccc(-c3ccccc3)c1)C2 | 4.97% (inactive) | –
C[C@@H]1[C@H](c2ccccc2)OCCS(=O)(=O)N1Cc1ccccc1Br | -15.5% (inactive) | –
COC(=O)c1ccc(CN2CCOc3ccc(C(O)c4cccnc4)cc3C2)cc1 (stereo not drawn) | 8.76% (inactive) | –
CS(=O)(=O)OCCCNCCCOS(C)(=O)=O | – | inactive
CCCc1nc(C(C)(C)O)c(C(=O)OCc2oc(=O)oc2C)n1Cc1ccc(-c2ccccc2-c2nn[nH]n2)cc1 | 20.8% (inactive) | –
Cc1nc(NCc2cccc3c2OCO3)sc1-c1ccn(CC2CCCN(C)C2)n1 (stereo not drawn) | 11.6% (inactive) | –
CN1CCN(CCCN2c3ccccc3Sc3ccc(Cl)cc32)CC1 | – | inactive and 112 µM (active)
O=S(=O)(O)c1cc(N=C=S)ccc1/C=C/c1ccc(N=C=S)cc1S(=O)(=O)O | – | 35.5 µM (active)
Cc1ccc(C(=O)N(Cc2cc3cc4c(cc3nc2N2CCOCC2)CCC4)CC2CCCO2)cc1 (stereo not drawn) | -21% (inactive) | –
CCCCCCCCN1[C@@H](CC(=O)O)c2cc(C(F)(F)F)ccc2S1(=O)=O | 9.17% (inactive) | –

Compound | activity change, negative = inhibition | Potency
O=C(NCc1cccnc1)[C@@H]1CC=C[C@@H]2CCN(Cc3ccc(Cl)c(Cl)c3)C(=O)[C@@H]21 | 0.262% (inactive) | –
O=C(c1nc2ncccn2n1)N1CCOc2ccc(C(O)C(c3ccccc3)c3ccccc3)cc2C1 (stereo not drawn) | -1.68% (inactive) | –
Oc1ccc(Cl)cc1Sc1cc(Cl)ccc1O | -15.1% (inactive) | –
NC1=NC2C(N=C(Br)N2[C@@H]2O[C@H]3COP(=O)(O)O[C@@H]3[C@@H]2O)C(=O)N1 (stereo partly drawn) | -7.02% [at 201 µM] (inactive) | –
COc1ccc(-n2c(=O)c(CCc3ccccc3)nc3cnc(N4CCNCC4)nc32)cc1 | 10.6% (inactive) | –
CCCCCCCCCCCCCCCCSCC(COC)COP(=O)([O-])OCC[N+](C)(C)C (stereo not drawn) | 5.55% (inactive) | –
C1=C(c2ccc3c(c2)CN(Cc2cccn2-c2ncccn2)CCO3)Cc2ccccc21 | 0.475% (inactive) | –
CN1CCN(c2ncc3nc(-c4ccccc4)c(=O)n(CCC#N)c3n2)CC1 | 5.83% (inactive) | –
COc1ccc(-n2c(=O)c(-c3ccc(F)cc3)nc3cnc(N4CCNCC4)nc32)cc1 | 10.7% (inactive) | –
CCCCCCCCCCCCC(C(=O)O)C(C)C(=O)O (stereo not drawn) | 1.9% (inactive) | –
COc1ccc(OC)c(-c2ccnc(-n3ncc(C(=O)N(C)CCc4ccccn4)c3C)n2)c1 | 18.1% (inactive) | –
O=c1c(-c2ccccc2)nc2cnc(Oc3cccc(Cl)c3)nc2n1C[C@H]1CCCO1 | 12.9% (inactive) | –
Nc1c(S(=O)(=O)O)cc(Nc2ccc(Nc3nc(Cl)nc(Nc4ccc(S(=O)(=O)O)cc4)n3)c(S(=O)(=O)O)c2)c2c1C(=O)c1ccccc1C2=O | – | 22.4 µM (active)
COc1cc([C@@H]2c3cc4c(cc3C(OC3OC5COC(C)OC5C(O)C3O)C3COC(=O)[C@@H]32)OCO4)cc(OC)c1O (stereo partly drawn) | 11.4% (inactive) | –
CC(C)c1ccc2c(c1)CC[C@@H]1[C@@](C)(CN)CCC[C@]21C | 10.5% (inactive) | –
CC(C)(O)c1ccccc1CC[C@@H](SCC1(CC(=O)O)CC1)c1cccc(/C=C/c2ccc3ccc(Cl)cc3n2)c1 | – | 79.4 µM (active)
COc1ccc(-c2nc3cnc(Nc4cccc(OC)c4)nc3n(Cc3cccs3)c2=O)cc1 | – | 100 µM (active)
CCCCC/C=C\C/C=C\C/C=C\C/C=C\CCCC(=O)O | – | 70.8 µM (active) and inactive
CCc1oc2ccccc2c1C(=O)c1cc(I)c(O)c(I)c1 | – | 56.2 µM (active)
Oc1cc(O)c2c(c1)O[C@H](c1ccc(O)c(O)c1)[C@@H](O)C2 | – | inactive
CN(C)c1ccc(/C=C2\C(=O)Nc3ccccc32)cc1 | -9.59% [at 75.8 µM] (inactive) | –
CCCCCCCCCCCCCCCCC(C(=O)O)C(O)(CC(=O)O)C(=O)O (stereo not drawn) | – | 35.5 µM (active)

Compound | activity change, negative = inhibition | Potency
O=S1(=O)CCO[C@H]2CCCC[C@@H]2N1Cc1ccccc1Br | -3.34% (inactive) | –
CC(C)C(N)C(=O)NC(Cc1c[nH]c2ccccc12)C(=O)O (stereo not drawn) | 18.5% (inactive) | –
Cc1c(C(=O)N(C)CC2CCCN(C)C2)cnn1-c1nccc(-c2ccco2)n1 (stereo not drawn) | 10.4% (inactive) | –
COc1ccc(CN2CCC(n3cc(C(=O)N4CCCC4)nn3)CC2)c(OC)c1C | 13% (inactive) | –
Cn1cccc1C(=O)N1CCC[C@@]2(CCN(c3cccc(-c4ccccc4)c3)C2)C1 | 1.7% (inactive) | –
COC(=O)N1CCC[C@@]2(CCN(Cc3nccs3)C2)C1 | 31.6% (inactive) | –
O=C(Nc1nccs1)[C@@H]1CC=C[C@@H]2CCN(Cc3ccccc3)C(=O)[C@@H]21 | 7.38% (inactive) | –
COCc1c(C(=O)NC2CCCCC2)cnn1-c1nccc(-c2cc(C)sc2C)n1 | -11.3% (inactive) | –
COc1cccc(Nc2ncc3nc(-c4ccccc4)c(=O)n(Cc4cccs4)c3n2)c1 | 18.4% (inactive) | –
O=C(Nc1ccc(Cl)cc1)Nc1ccc(Cl)c(Cl)c1 | -10.1% (inactive) | –
COc1ccc(C(=O)C[n+]2ccccc2Cl)cc1 | 7.36% (inactive) | –
COc1ccc2[nH]cc(CCO)c2c1 | 4.85% (inactive) | –
O=C(Nc1ccccc1)O[C@@H]1C[C@H]2CCCC(=O)N3CC[C@@H](C1)[C@@H]23 | -2.16% (inactive) | –
COc1ccccc1CCn1c(=O)cnc2cncnc21 | 9.6% (inactive) | –
CC(=O)OC1CCC2(C)C3=C(CCC2C1(C)C)[C@@]1(C)CCC(C(C)CCC=C(C)C)[C@@]1(C)CC3 (stereo partly drawn) | -0.323% (inactive) | –
O=c1c(-c2ccc(O)cc2)coc2cc(O)cc(O)c12 | – | inactive
COc1ccc(C2OC3C(CO)OC(n4cnc5c(=O)[nH]c(N)nc54)C3O2)cc1 (stereo not drawn) | – | inactive
Nc1ccc(/C=C/c2ccc(N)cc2S(=O)(=O)O)c(S(=O)(=O)O)c1 | -25.9% (inactive) | –
O=C(Nc1ccc(C(=O)O)c(O)c1)c1ccccc1 | 4.9% (inactive) | –
O=c1c(-c2ccccc2)coc2cc(O)cc(O)c12 | – | 79.4 µM (active)
O=C(c1cnccn1)N1CCC2(CCCN(Cc3nccs3)C2)CC1 | 13.2% (inactive) | –
Nc1ncnc2c1nc(Br)n2[C@@H]1O[C@H]2COP(=O)(O)O[C@@H]2[C@@H]1O | – | 2.82 µM (active)

Compound | activity change, negative = inhibition | Potency
Cc1ccc(C2(O)CCN(CCCC(=O)c3ccc(F)cc3)CC2)cc1 | 26.2% (inactive) | –
NCCC[C@H](N)CC(=O)N[C@H]1CNC(=O)[C@H]([C@H]2C[C@H](O)N=C(N)N2)NC(=O)C(=CNC(N)=O)NC(=O)[C@H](CO)NC(=O)[C@H](CO)NC1=O (β3hOrn-[Dap]SS[ΔAla(3-NHCONH2)][X6]; lactam 1-C) | 23.2% [at 39.6 µM] (inactive) | –
C=C1c2cccc(O)c2C(O)=C2C(=O)[C@]3(O)C(O)=C(C(N)=O)C(=O)C(N(C)C)C3C(O)C12 (stereo partly drawn) | 9.9% (inactive) | –
N[C@H](C(=O)O)c1cc(O)cc(O)c1 | – | inactive
Nc1ncnc2c1nc(Sc1ccc(Cl)cc1)n2[C@H]1OC2COP(=O)(O)O[C@@H]2C1O (stereo partly drawn) | – | 0.316 µM (active)
OCC1OC(n2cnc3c(=S)nc[nH]c32)C(O)C1O (stereo not drawn) | 12.5% (inactive) | –
OC(c1ccc2c(c1)CN(Cc1c[nH]c3ccccc13)CCO2)c1ccccn1 (stereo not drawn) | 8.66% (inactive) | –
Fc1ccc(N2CCN(Cc3ccc4c(c3)CN(Cc3cccn3-c3cccnc3)CCO4)CC2)cc1 | -5.67% (inactive) | –
Oc1ccc2c(c1)OC(c1ccc(O)c(O)c1)C(O)C2 (stereo not drawn) | 20.8% (inactive) | –
C/C1=C2N=C(/C=C3N=C(/C(C)=C4\[N-]C(C(CC(N)=O)C4(C)CCC(=O)NCC(C)OP(=O)([O-])OC4C(CO)OC(n5cnc6cc(C)c(C)cc65)C4O)C4(C)N=C1C(CCC(N)=O)C4(C)CC(N)=O)C(CCC(N)=O)C\3(C)C)C(CCC(N)=O)C/2(C)CC(N)=O.[CH3-].[Co+3] (stereo not drawn) | – | 50.1 µM (active)
COc1cc(=O)n2c(c1C(=O)N(C)Cc1nonc1C)CCN(Cc1ccsc1)CC2 | 11.6% (inactive) | –
Cc1ccc(C(=O)NCCc2nnc3n2CCN(Cc2cc(C)cc(C)c2)CC3)cc1 | -5.23% (inactive) | –
CCCCCCCCCCCCN1[C@@H](CC(=O)O)c2cc(C(F)(F)F)ccc2S1(=O)=O | – | 89.1 µM (active)
O=C(c1cnsn1)N1CCOc2ccc(CN3CCOCC3)cc2C1 | 8.76% (inactive) | –
O=C(c1n[nH]c2c1CCCC2)N1CCOc2ccc(C(O)C3CCCCC3)cc2C1 (stereo not drawn) | 1.38% (inactive) | –
COc1ccc(CNc2nc(-c3ccccc3OC)nc3ccccc23)c(OC)c1 | -2.83% (inactive) | –
COc1cc(C)c(CN2C[C@H](Sc3ccccn3)C[C@H]2C(=O)N(C)C)cc1C | -9.09% (inactive) | –
Cn1cccc1C(=O)N1CCC[C@@]2(CCN(c3ncccn3)C2)C1 | 15.2% (inactive) | –
CC(Oc1ccccc1)C(=O)NCC1Cc2cc(F)cc(-c3ccccn3)c2O1 (stereo not drawn) | 0.154% (inactive) | –
CC(=O)[C@H](CC(C)C)NC(=O)[C@@H](CC(C)C)NC(=O)[C@H](CC(C)C)NC(=O)OCc1ccccc1 | -12.2% (inactive) | –
O=C(O)c1cc(O)c2c(c1)[C@H]([C@H]1c3cc(C(=O)O)cc(O)c3C(=O)c3c(O[C@@H]4O[C@H](CO)[C@@H](O)[C@H](O)[C@H]4O)cccc31)c1cccc(O[C@@H]3O[C@H](CO)[C@@H](O)[C@H](O)[C@H]3O)c1C2=O | – | 100 µM (active)
CC(O)c1nc2ccccc2[nH]1 (stereo not drawn) | 5.07% (inactive) | –

Source: PubChem BioAssay AID1645882 (National Center for Advancing Translational Sciences (NCATS), 2021)
